Common to all, as to settings: concentration: 10 µM; 24 h
Experiment [1] has as its system HCC1569. Put plainly: cell number relative to DMSO (% of DMSO); higher = more cells (less growth inhibition / toxicity). The essentials:
(§1)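 HCC1569 and TDF cells (800 per well, 384-well plates, RPMI with 10% FBS) were treated with compounds at 10 µM for 24 h at 37 °C, in triplicate. Cells were fixed in 3.7% formaldehyde and stained with a rabbit anti-H1.0 antibody, an AlexaFluor 647 secondary and DAPI; six fields per well were imaged at ×10. H1.0 nuclear intensity or cell number is expressed as percent of the plate DMSO control, taking the median of replicates. HCC1569 values were smoothed for positional effects.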

The subject of experiment [2] is TDF. The experiment is described as above. The essentials: as §1
For experiment [3], the system named is TDF. Put plainly: H1.0 immunofluorescence intensity relative to DMSO (% of DMSO); higher = stronger H1.0 induction, active = 120 or more. In outline: as §1
Experiment [4] concerns HCC1569. Put plainly: H1.0 immunofluorescence intensity relative to DMSO (% of DMSO); higher = stronger H1.0 induction, active = 140 or more. The essentials:
as §1

Molecules are shown by their SMILES.
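Throughout, for H1.0 immunofluorescence intensity relative to DMSO: TDF is a line of transformed human dermal fibroblasts of mesenchymal origin.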
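Throughout, for cell number relative to DMSO: TDF denotes transformed human dermal fibroblasts of mesenchymal origin.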

Take `CC(O)CCCC(O)C=CC1C(O)CC(=O)C1CC=CCCCC(=O)O` [19(R)-Hydroxy-prostaglandin E2]: the cell number was 98.1 in experiment [1] and 92.7 in experiment [2]. Besides, the figures for the H1.0 immunofluorescence intensity in experiment [3] and in experiment [4] were 95.7 (inactive) and 92.1 (inactive), respectively.

Turning to `NC(=O)N1C(=O)/C(=C(\O)c2cccs2)c2cc(Cl)ccc21`, the results for the cell number in experiment [1] and in experiment [2] were 101 and 104, respectively. The results for the H1.0 immunofluorescence intensity in experiment [3] and in experiment [4] were 94.8 (inactive) and 106 (inactive), respectively.

With `C[N+](C)(C)CCO.[Cl-]` [2-hydroxy-N,N,N-trimethylethanaminium chloride], the cell number in experiment [1] amounted to 101; in experiment [2] it was 107. The H1.0 immunofluorescence intensity was 94.9 (inactive) in experiment [3] and 99.5 (inactive) in experiment [4].

As for `CCOc1cc(N2CCC(O)CC2)ccc1Nc1ncc2c(n1)N(C)c1ccccc1C(=O)N2C`, the cell number stood at 85.6 in experiment [1] and 72.2 in experiment [2]. The H1.0 immunofluorescence intensity is 117 (inactive) in experiment [3] and 169 (active) in experiment [4].

On to `O=[N+]([O-])c1ccc([O-])c(OS(=O)(=O)[O-])c1.[K+].[K+]` [dipotassium 5-nitro-2-oxidophenyl sulfate], for which the cell number in experiment [1] is 99.5; in experiment [2], 108. Moreover, the results for the H1.0 immunofluorescence intensity in experiment [3] and in experiment [4] were 90.9 (inactive) and 100 (inactive), respectively.

With `Cc1[nH]ccc2c1[nH]c1cc(=O)ccc12.Cl.O.O`, the cell number in experiment [1] came out at 94; in experiment [2], 94.7. Besides, the H1.0 immunofluorescence intensity in experiment [3] was 97.1 (inactive); in experiment [4] it was 94.2 (inactive).

Consider `CS(=O)(=O)CCNCc1ccc(-c2ccc3ncnc(Nc4ccc(OCc5cccc(F)c5)c(Cl)c4)c3c2)o1.Cc1ccc(S(=O)(=O)O)cc1.Cc1ccc(S(=O)(=O)O)cc1` [Lapatinib ditosylate], for which the cell number in experiment [1] amounted to 88.5; in experiment [2] it was 94.3. The H1.0 immunofluorescence intensity in experiment [3] was 93.5 (inactive); in experiment [4] it was 110 (inactive).

As to `CCCCCCCCCCCCCC=CC(O)C(CO)NC(=O)CCCCCCCCCCCCCCC` (stereo not given) [C16 Ceramide], the cell number in experiment [1] was 96.6; in experiment [2], 95.3. The figures for the H1.0 immunofluorescence intensity in experiment [3] and in experiment [4] were 102 (inactive) and 97.5 (inactive), respectively.

In the case of `CN1CCc2cccc3c2C1Cc1ccc(O)c(O)c1-3.Cl` (stereo not given) [Apomorphine hydrochloride hemihydrate], the figures for the cell number in experiment [1] and in experiment [2] were 89.9 and 87.9, respectively. Besides, the results for the H1.0 immunofluorescence intensity in experiment [3] and in experiment [4] were 94.8 (inactive) and 99.6 (inactive), respectively.

With `O=C(Nc1ccc(-c2cn[nH]c2)cc1)C1COc2ccccc2O1` (stereo not given) [Rho Kinase Inhibitor V], the cell number amounted to 107 in experiment [1] and 109 in experiment [2]. The H1.0 immunofluorescence intensity in experiment [3] was 87.7 (inactive); in experiment [4], 101 (inactive).

In the case of `CCN(CC)CCNC(=O)c1ccc(N)cc1.Cl` [Procainamide.HCl], the cell number was determined as 108 in experiment [1] and 101 in experiment [2]. In addition, the figures for the H1.0 immunofluorescence intensity in experiment [3] and in experiment [4] were 91.2 (inactive) and 101 (inactive), respectively.

As for `COc1cc2ccccc2cc1C(=O)OC(C)C(=O)NCc1ccc(F)cc1` (stereo not given) [IP3K Inhibitor], the values for the cell number in experiment [1] and in experiment [2] were 102 and 107, respectively. For the same molecule, the values for the H1.0 immunofluorescence intensity in experiment [3] and in experiment [4] were 98.7 (inactive) and 115 (inactive), respectively.

With `Cc1ccc(CN2C(=O)S/C(=C\c3ccc(Cl)cc3)C2=O)cc1`, the cell number in experiment [1] amounted to 99.6; in experiment [2], 117. Besides, the results for the H1.0 immunofluorescence intensity in experiment [3] and in experiment [4] were 98.2 (inactive) and 97.2 (inactive), respectively.

`CNCCCC12CCC(c3ccccc31)c1ccccc12.Cl` [Maprotiline.HCl]: the results for the cell number in experiment [1] and in experiment [2] were 100 and 90.4, respectively. The H1.0 immunofluorescence intensity is 94.5 (inactive) in experiment [3] and 119 (inactive) in experiment [4].

In the case of `CCCC(CCC)C(=O)O` [Valproic acid], the cell number came to 100 in experiment [1] and 111 in experiment [2]. Besides, the figures for the H1.0 immunofluorescence intensity in experiment [3] and in experiment [4] were 97 (inactive) and 105 (inactive), respectively.

With `CC1(C)CCC=[N+]1[O-]` [5,5-Dimethyl-1-pyrroline-N-oxide], the figures for the cell number in experiment [1] and in experiment [2] were 100 and 105, respectively. Moreover, the results for the H1.0 immunofluorescence intensity in experiment [3] and in experiment [4] were 94.2 (inactive) and 99.5 (inactive), respectively.

Regarding `O=C(O)c1ccccc1Nc1ccccc1` [N-Phenylanthranilic acid], the cell number in experiment [1] was 102; in experiment [2] it was 104. Also, the H1.0 immunofluorescence intensity in experiment [3] was 100 (inactive); in experiment [4] it was 97.5 (inactive).

Consider `COc1c(OCCCCN2CCN(C)CC2)cc(O)c2c(=O)cc(-c3ccccc3)oc12`, for which the cell number in experiment [1] worked out at 25.3; in experiment [2], 34.9. Moreover, the H1.0 immunofluorescence intensity in experiment [3] is 133 (active); in experiment [4], 119 (inactive).

Consider `O=c1c(O)c(-c2ccc(O)cc2O)oc2cc(O)cc(O)c12` [Morin], for which the figures for the cell number in experiment [1] and in experiment [2] were 99.7 and 94, respectively. Besides, the H1.0 immunofluorescence intensity in experiment [3] was 89.4 (inactive); in experiment [4], 98.5 (inactive).

Turning to `Cl.Cl.Cl.Ic1ccc(N2CCN(Cc3c[nH]c4ncccc34)CC2)cc1` [L-750,667 trihydrochloride], the cell number in experiment [1] came out at 103; in experiment [2], 101. For the same molecule, the values for the H1.0 immunofluorescence intensity in experiment [3] and in experiment [4] were 103 (inactive) and 108 (inactive), respectively.

As to `CCCCCCCCCCCCCCCCOCC(CO)OC(C)=O` (stereo not given) [1-Hexadecyl-2-O-acetyl-glycerol], the values for the cell number in experiment [1] and in experiment [2] were 106 and 99.8, respectively. Also, the H1.0 immunofluorescence intensity was 98.3 (inactive) in experiment [3] and 86.3 (inactive) in experiment [4].

With `Cc1ccc(N(CC2=NCCN2)c2cccc(O)c2)cc1` [Phentolamine], the results for the cell number in experiment [1] and in experiment [2] were 107 and 100, respectively. Moreover, the H1.0 immunofluorescence intensity is 99.7 (inactive) in experiment [3] and 96.6 (inactive) in experiment [4].

Consider `CCCCCCCCCCCCCC=CC(O)C(CO)NC(C)=O` (stereo not given) [C2 Ceramide], for which the values for the cell number in experiment [1] and in experiment [2] were 101 and 107, respectively. Further, the results for the H1.0 immunofluorescence intensity in experiment [3] and in experiment [4] were 94.8 (inactive) and 102 (inactive), respectively.

`COc1ccc2c(c1)CCC1C2CCC2(C)C(NCCCCCCN3C(=O)C=CC3=O)CCC12` (stereo not given): the cell number was 103 in experiment [1] and 111 in experiment [2]. The H1.0 immunofluorescence intensity in experiment [3] is 88.6 (inactive); in experiment [4] it was 103 (inactive).

`Cl.N[C@@H](CCC(=O)O)C(=O)O` [L-Glutamic acid hydrochloride]: the values for the cell number in experiment [1] and in experiment [2] were 103 and 114, respectively. Besides, the H1.0 immunofluorescence intensity in experiment [3] is 90.1 (inactive); in experiment [4], 91.5 (inactive).

(Values after the supplement of paper PMC7156485.)
